The values below come from PubChem BioAssay.

Where “and” joins values, the source holds several entries; their conditions need not be identical. Equal values may be shown once. Calls of active or inactive are those of the source.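 Rule for the calls, unless noted: active = fluorescence slope higher than the sample average by over 3 SD (cut at about -0.22 in these data, passing the limit was not always enough); inactive = the rest.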

Test [1] is described as follows: inhibitors of TNFa-induced NFkB p65 translocation, primary screen, imaging, HUVEC, MLSMR starter and 10KST1 sets (AID 438;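 active = inhibition above 20% together with a positive visual image hit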;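 note: compound added about 3h40 before a 20 min TNFalpha stimulation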;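 for inhibition: signal is the nuclear over cytoplasmic p65 intensity ratio per well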). To be noted: HUVEC TNFa-induced p65 nuclear translocation; cell count: measured here: nuclei count (cytotoxicity indicator), at 2.08 µM; inhibition: at 2 µM, stronger effect = higher value, 0% TNFa-plus-vehicle, 100% no-TNFa wells.
The nature of test [2]: endothelial E-selectin expression blockers – imaging, HUVEC, immunofluorescence, MLSMR starter and 10KST1 sets, primary screen (AID 487;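 active = visually confirmed hit in the image check and inhibition above 20%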;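 for inhibition: signal is fraction of cell area covered by stained E-selectin grains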;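 for nuclei count: 100% = median nuclei count of all wells on the same plate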). To be noted: HUVEC TNFalpha-induced E-selectin immunofluorescence imaging, at 2 µM; inhibition: stronger effect = higher value; nuclei count: measured here: cell number, toxicity.
Test [3] is described as follows: Primary imaging screen for DUSP6 inhibitors that restore phospho-Erk in transfected HeLa cells, chemical complementation (AID 609;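 active = compounds giving at least 50% inhibition in the cell-based MKP-3 phosphatase rescue imaging test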;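 for inhibition: phospho-Erk level distribution per well compared with pooled transfected vehicle control wells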). The settings on record: HeLa MKP-3 transfected, phospho-Erk imaging KS statistic, at 10 µM, cells stimulated with TPA for 15 min.
Test [4] concerns the target Dual specificity protein phosphatase 6 (Homo sapiens) (UniProt Q16828). The test is described as above. To be noted: HeLa MKP-3 transfected, phospho-Erk imaging KS statistic; at 10 µM; stronger effect = higher value; cells stimulated with TPA for 15 min.
For test [5], the target named is Voltage-gated potassium channel subunit beta-2 (Rattus norvegicus) (UniProt P62483). The experiment in a line: inhibitors of rat Kvbeta2 reductase activity – biochemical, NADPH fluorescence, primary screen (AID 622).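 Note: slope of raw intensity against log time taken from 70 to 1610 s.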 The settings on record: recombinant KvBeta, 4-cyanobenzaldehyde reduction, at 10 µM, stronger effect = higher value.
Sequence of Voltage-gated potassium channel subunit beta-2 (Rattus norvegicus) (P62483 whole entry, looked up): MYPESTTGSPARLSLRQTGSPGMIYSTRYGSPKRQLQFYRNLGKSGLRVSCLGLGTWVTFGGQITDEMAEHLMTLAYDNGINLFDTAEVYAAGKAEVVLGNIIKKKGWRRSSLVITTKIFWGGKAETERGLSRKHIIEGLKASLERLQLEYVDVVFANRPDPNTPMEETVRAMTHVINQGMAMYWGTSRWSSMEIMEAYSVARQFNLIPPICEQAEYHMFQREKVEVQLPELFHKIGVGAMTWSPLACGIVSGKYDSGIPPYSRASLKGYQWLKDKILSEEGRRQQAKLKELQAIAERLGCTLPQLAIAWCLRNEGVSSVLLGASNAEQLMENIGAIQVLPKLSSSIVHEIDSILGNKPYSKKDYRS
The target is the same in test [6]. Briefly: enhancers of rat Kvbeta2 NADPH turnover – biochemical, NADPH fluorescence, primary screen (AID 623;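 active = NADPH fluorescence slope more negative than the mean of all samples by about 3 SD, 99.7% confidence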;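 note: fluorescence intensity change per second fitted from 20 to 320 s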). To be noted: Recombinant KvBeta, NADPH fluorescence decrease slope, 10 min; at 10 µM; stronger effect = lower value.
For test [7], the target named is Muscarinic acetylcholine receptor M4 (Homo sapiens) (UniProt P08173). Briefly: M4-linked GIRK flux change, two-sided – cell-based, HEK293 M4/GIRK, thallium flux, BTC-AM, M4 allosteric agonist project, primary screen (AID 625;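 active = fluorescence slope after compound addition differing from the mean of all tested samples at 99.7% confidence, mostly higher but some lower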;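 note: thallium influx through GIRK channels coupled to M4 in HEK293 cells with BTC-AM dye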). The settings on record: at 10 µM, actives lie on both sides.
Sequence of Muscarinic acetylcholine receptor M4 (Homo sapiens) (P08173 whole entry, looked up): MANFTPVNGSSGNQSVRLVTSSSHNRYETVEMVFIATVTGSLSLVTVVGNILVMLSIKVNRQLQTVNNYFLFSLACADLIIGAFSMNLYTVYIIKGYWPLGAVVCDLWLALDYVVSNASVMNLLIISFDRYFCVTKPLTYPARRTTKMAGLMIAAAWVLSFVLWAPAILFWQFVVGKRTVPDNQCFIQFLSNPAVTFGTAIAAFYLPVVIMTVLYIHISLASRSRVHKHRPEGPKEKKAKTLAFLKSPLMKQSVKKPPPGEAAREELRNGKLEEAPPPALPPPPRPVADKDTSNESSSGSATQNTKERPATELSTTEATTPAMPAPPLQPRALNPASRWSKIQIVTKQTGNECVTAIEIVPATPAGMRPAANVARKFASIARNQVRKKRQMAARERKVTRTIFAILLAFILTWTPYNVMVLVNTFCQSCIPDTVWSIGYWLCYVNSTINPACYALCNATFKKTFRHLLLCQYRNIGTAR
Test [8] can be described thus: inhibitors of larval lipid processing in zebrafish, primary screen, whole organism, PED6 fluorescence, gall bladder and intestine (AID 686;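 active = a full or partial loss of lipid-probe fluorescence in the fish gall bladder, intestine or both, judged by eye; inactive = no fluorescence loss, or compound toxic to the fish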;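 note: larvae 5 to 7 days old with five fish per well; signal comes from phospholipase A2 cleavage of quenched PED6 carried via bile; overnight exposure to compound and PED6 before scoring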). The settings on record: Zebrafish larvae PED6 lipid processing, fluorescence scoring; screened at 20 µM (by protocol).
Test [9] in a line: loss of swimming-algae plug formation – whole organism, Chlamydomonas reinhardtii, WT vs cilia-less mutant, absorbance, 96-well, primary screen (AID 463189;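 active = inhibition at or above 50% relative to wild type and mutant plate controls; inactive = inhibition below 50%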;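 note: 0% = wild type cc124 cells in DMSO and 100% = ciliumless bld1 mutant cells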). The settings on record: Chlamydomonas reinhardtii gravitaxis, OD600 absorbance, 2 days; at 10 µM; stronger effect = higher value.
Test [10] concerns the target Alpha-2C adrenergic receptor (Homo sapiens) (UniProt P18825). The experiment in a line: compounds altering alpha2C-coupled GIRK flux – cell-based, HEK293 alpha2C/GIRK1/2, thallium flux, primary screen (AID 624;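 active = fluorescence slope after compound addition differing from the mean of all screened samples at 99.7% confidence, in either direction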;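 note: slope of fluorescence ratio to pre-addition baseline per second over 15 to 24 s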). To be noted: thallium flux BTC fluorescence, at 10 µM, actives lie on both sides.
Test [11] can be described thus: blockers of RIG-like receptor reporter activation – cell-based, Sendai virus stimulus, luciferase, 10K MLSCN set, TLR/RLR signaling modifier project, primary screen (AID 602276;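 active = inhibition at or above 50% at 10 µM; inactive = inhibition below 50%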;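 note: firefly luciferase from ISG56 promoter only with Renilla not read in this screen; 0% = Sendai virus plus DMSO and 100% = medium plus DMSO without virus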). The settings on record: HEK293 RL24 IRF3 luciferase reporter, at 10 µM, stronger effect = higher value. In general terms: In a reporter assay the amount or activity of a reporter protein is the signal.

Test [12] is described as follows: TLR3 IRF3 reporter activation blockers – cell-based, poly I:C stimulus, luciferase, 10K MLSCN set, primary screen (AID 602277;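 active = inhibition of the reporter signal at or above 50%; inactive = inhibition below 50%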). The settings on record: HEK293-TLR3 RL24 IRF3 luciferase reporter, at 10 µM, stronger effect = higher value.
[13] abbreviates: measured here: cell density z-score.
The mark [14] stands for this setting: measured here: nuclear c-Myc green intensity z-score.
Where [15] appears, read: measured here: nuclear pErk red intensity z-score, stronger effect = higher value.

The term inhibition denotes the drop in the measured response relative to a control, in per cent.

Sequence of Dual specificity protein phosphatase 6 (Homo sapiens) (Q16828 whole entry, looked up): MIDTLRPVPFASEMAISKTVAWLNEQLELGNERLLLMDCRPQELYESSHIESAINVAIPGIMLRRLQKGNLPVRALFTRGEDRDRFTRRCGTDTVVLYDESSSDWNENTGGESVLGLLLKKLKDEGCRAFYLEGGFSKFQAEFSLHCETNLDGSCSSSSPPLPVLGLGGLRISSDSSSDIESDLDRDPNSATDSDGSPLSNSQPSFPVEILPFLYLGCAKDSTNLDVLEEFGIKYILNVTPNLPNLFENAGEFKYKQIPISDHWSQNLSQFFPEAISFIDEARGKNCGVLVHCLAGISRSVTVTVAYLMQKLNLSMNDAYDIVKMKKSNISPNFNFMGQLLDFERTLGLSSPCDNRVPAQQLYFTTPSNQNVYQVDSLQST
Sequence of Alpha-2C adrenergic receptor (Homo sapiens) (P18825 whole entry, looked up): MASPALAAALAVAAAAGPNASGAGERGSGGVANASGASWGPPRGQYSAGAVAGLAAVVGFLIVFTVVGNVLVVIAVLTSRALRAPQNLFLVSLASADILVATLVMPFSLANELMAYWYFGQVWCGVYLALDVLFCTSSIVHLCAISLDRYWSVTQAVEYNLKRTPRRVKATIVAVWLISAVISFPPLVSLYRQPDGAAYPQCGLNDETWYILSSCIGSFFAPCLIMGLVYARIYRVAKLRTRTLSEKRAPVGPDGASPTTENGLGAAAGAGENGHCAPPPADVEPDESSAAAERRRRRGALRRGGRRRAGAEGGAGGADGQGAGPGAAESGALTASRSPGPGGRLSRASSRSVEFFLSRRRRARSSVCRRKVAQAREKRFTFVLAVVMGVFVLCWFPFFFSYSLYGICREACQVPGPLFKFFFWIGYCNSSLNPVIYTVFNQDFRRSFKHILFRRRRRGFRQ

Take `CC(NC(=O)NC(N)=O)(C(F)(F)F)C(F)(F)F`: the cell count in test [1] was found to be 674. In addition, the inhibition in test [1] is 6.8% (inactive); in test [2], -84.9% (inactive); in test [4], 13.9% (inactive); in test [9], 21.5% (inactive). Further, the nuclei count in [2] was 109%. The z-score in test [3] (setting [13]) was determined as 0.562; in test [3] (setting [14]), 0.75; in [3] (setting [15]) it was 0.26. Moreover, the fluorescence slope in [5] is -0.534 (inactive); in test [7], 0.00493 (inactive). The NADPH fluorescence slope in test [6] was -1.1e-05 (inactive). The result in test [8] was inactive.
As to `COC(=O)C1=C(C)N=C2SC(C)C(=O)N2C1c1ccc(C(=O)OC)cc1` (stereo not given), in test [1], the cell count amounted to 746. For the same compound, the inhibition is -2.4% (inactive) in test [1], -42.3% (inactive) in test [2], 9.61% (inactive) in test [4] and 1.12% (inactive) in test [9]. In test [2], this compound registered a nuclei count of 164%. For the same compound, the results for the z-score in test [3] (setting [13]), in [3] (setting [14]) and in test [3] (setting [15]) were 0.938, -0.219 and -3.03, respectively. Moreover, the values for the fluorescence slope in [5] and in test [7] were -0.448 (inactive) and 0.00486 (inactive), respectively. In addition, in test [6], the NADPH fluorescence slope is -4.8e-05 (inactive). Also, in [8], the compound was called inactive.
For `CCCSc1nnc2n(C)c(=O)c3c4c(sc3n12)CCC4`, the cell count in [1] is 376. In addition, the inhibition in test [1] is -2.9% (inactive); in test [2] it was -11.1% (inactive); in [4] it was 9.42% (inactive); in test [9] it was 62% (active). The compound also returned a nuclei count in [2] of 83.1%. For the same compound, the z-score in [3] (setting [13]) was -0.271; in test [3] (setting [14]), -0.0406; in test [3] (setting [15]), 0.896. The figures for the fluorescence slope in [5] and in test [7] were -0.501 (inactive) and 0.00582 (inactive), respectively. Moreover, the NADPH fluorescence slope in test [6] was -7.9e-05 (inactive). In addition, the result in [8] was inactive.
On to `c1ccc(CSc2nnc(SCc3ccccn3)s2)nc1`, for which, in test [1], the cell count was 352. Moreover, the inhibition in test [1] is -20.9% (inactive); in [4], 3.66% (inactive); in test [9], -2.59% (inactive). Moreover, the nuclei count in test [2] was 173%. The z-score in test [3] (setting [13]) is 1.06; in [3] (setting [14]), -1.17; in [3] (setting [15]) it was 0.36. Besides, the fluorescence slope in [5] is -0.405 (inactive). Moreover, the NADPH fluorescence slope in test [6] was -5.6e-05 (inactive). Moreover, the slope in test [10] is 0.00665 (inactive). Also, the call in test [8] was inactive.
As to `COC(=O)CSc1ncnc2c1sc1nc(-c3ccco3)c3c(c12)CC(C)(C)OC3`, the cell count in test [1] turned out to be 514. Besides, the inhibition in [1] was -12.6% (inactive); in [2] it was -71.6% (inactive); in [4] it was 9.91% (inactive); in test [9], -8.07% (inactive). Further, the nuclei count in [2] was determined as 130%. The z-score in test [3] (setting [13]) is -0.117; in test [3] (setting [14]), 0.288; in [3] (setting [15]), -0.223. Further, the figures for the fluorescence slope in [5] and in test [7] were -0.364 (inactive) and 0.00608 (inactive), respectively. The NADPH fluorescence slope in [6] is -2e-06 (inactive). Also, the result in test [8] was inactive.
Consider `Nc1nonc1C(=O)NCCN=Cc1cc(Cc2ccccc2)cc(Br)c1O`, for which the cell count in test [1] amounted to 537. For the same compound, the inhibition in test [1] is -4.9% (inactive); in test [2], 49.5% (inactive); in [4] it was -1.98% (inactive); in [9], -5.78% (inactive). Further, in test [2], the nuclei count is 156%. Moreover, the z-score in [3] (setting [13]) is -0.875; in test [3] (setting [14]), 1.06; in [3] (setting [15]) it was 0.686. The figures for the fluorescence slope in test [5] and in test [7] were -0.41 (inactive) and 0.00522 (inactive), respectively. Also, the NADPH fluorescence slope in test [6] is -6.3e-05 (inactive). For the same compound, the result in [8] was inactive.
As to `CCN(CC)CC(=O)Nc1c(C)cccc1C`, the cell count in test [1] was 642 and 715. For the same compound, the inhibition in test [1] was -6.5% (inactive) and -1% (inactive); in [2], -39.3% (inactive) and -82.5% (inactive); in test [4], 15.3% (inactive) and 14.6% (inactive); in [11] it was 11.4% (inactive) and 10.3% (inactive); in [12], 39.6% (inactive) and 42.7% (inactive). Further, in test [2], the nuclei count was 130% and 116%. The z-score in [3] (setting [13]) is -0.149 and 1.01; in test [3] (setting [14]), 0.72 and -0.684; in test [3] (setting [15]), -0.101 and 0.844. Besides, the fluorescence slope in [5] was -0.457 (inactive) and -0.466 (inactive). The NADPH fluorescence slope in test [6] is 7.7e-06 (inactive) and -5.7e-05 (inactive). Further, the slope in test [10] was 0.00536 (inactive) and 0.0061 (inactive).
